Assay [1] deals with Estrogen receptor (Homo sapiens) (UniProt P03372). In words: OT_ER_ERaERa_1440: Odyssey Thera (OT) 24-hour HEK293T Protein-Complementation Assay for Estrogen Receptor-alpha/-alpha Homodimer (AID 2283349).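 Also: hits raise fluorescence above DMSO for agonists and antagonists alike.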 The essentials:
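Readout is the rise in mean fluorescence from reporter fragment complementation when ERα LBD (aa 310-547) units dimerize in HEK293T cells. Measured 24 h after dosing and analysed as increase over DMSO control.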

Assay [2] deals with Bile acid receptor (Homo sapiens) (UniProt Q96RI1). In words: NVS_NR_hFXR_Antagonist: NovaScreen (NVS) Nuclear Receptor Binding Assay for human Farnesoid X Receptor Antagonism (FXR) (AID 2283350). The essentials: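 Cell-free TR-FRET ligand-binding read-out on human FXR (NR1H4) in antagonist mode, measured 1 h after dosing. Primary screen in duplicate at 25 uM, actives retested in concentration series; signal loss scored versus DMSO.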

For assay [3], the target named is Estrogen receptor (Homo sapiens) (UniProt P03372). The assay is described as follows: OT_ER_ERaERa_0480: Odyssey Thera (OT) 8-hour HEK293T Protein-Complementation Assay for Estrogen Receptor-alpha/-alpha Homodimer (AID 2283351).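 Also: rise in fluorescence from reassembled reporter fragments on ERα LBD homodimer in nucleus or whole cell.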 The method, boiled down: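 HEK293T cells stably expressing the human ERα ligand-binding domain (aa 310-547) as a homodimer PCA were dosed with compound for 8 h. Gain of fluorescence intensity versus DMSO vehicle was read by laser scanning cytometry.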

Assay [4] has as its target Androgen Receptor/SRC-1 Co-activator, AR (gene 367) (UniProt P10275). In words: OT_AR_ARSRC1_0960: Odyssey Thera (OT) 16-hour HEK293T Protein-Complementation Assay for Androgen Receptor/SRC-1 Co-activator (AID 2283353).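 Also: actives raise the signal above DMSO so potency reflects increased AR and SRC-1 complex.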 The essentials:
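HEK293T cells stably expressing AR and SRC-1 fused to split Venus YFP fragments via (Gly4Ser)2 linkers were dosed for 16 h. Nuclear/cytoplasmic fluorescence ratio at 488 nm, ≥400 cells per image, fitted for gain of signal versus DMSO.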

For assay [5] the target is unchanged. In words: OT_AR_ARSRC1_0480: Odyssey Thera (OT) 8-hour HEK293T Protein-Complementation Assay for Androgen Receptor/SRC-1 Co-activator (AID 2283354).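 Also: hits raise the complementation signal above DMSO so AC50 marks enhancers.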 The essentials: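 HEK293T cells stably expressing AR and SRC-1 fused to split Venus YFP fragments via (Gly4Ser)2 linkers were read 8 h after compound dosing. Complementation was imaged at 488 and 635nm, and nuclear/cytoplasmic fluorescence ratio (488nm) was taken over ≥400 cells; gain-of-signal versus DMSO.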

The target of assay [6] is chimpanzee Androgen Receptor (AR), AR (gene 747460) (UniProt O97775). The assay is described as follows: NVS_NR_cAR: NovaScreen (NVS) Nuclear Receptor Binding Assay for chimpanzee Androgen Receptor (AR) (AID 2283346).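 Also: radioligand displacement from AR measured by scintillation counting in a cell-free assay.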 The method, boiled down:
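Cell-free radioligand displacement using receptor protein extracted from Sf9/Sf21 cells; bound radioligand measured by scintillation counting 72 hours after chemical dosing. Loss of signal versus DMSO baseline indicates binding; primary screen single-concentration in duplicate at 25 uM, actives followed in concentration series.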

Assay [7] has as its target T1, Estrogen receptor (Homo sapiens) + Estrogen receptor beta (Homo sapiens) (UniProt P03372+Q92731). In words: OT_ER_ERaERb_0480: Odyssey Thera (OT) 8-hour HEK293T Protein-Complementation Assay for Estrogen Receptor-alpha/-beta Heterodimer (AID 2283352). The essentials: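 Fluorescence increase from reconstituted reporter fragments, quantified by laser scanning cytometer, reflects ER-alpha/ER-beta heterodimer formation in human HEK293T cells. Exposure 8 h; positive-direction fitting against DMSO vehicle.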

The target of assay [8] is T1, Estrogen receptor (Homo sapiens) + Estrogen receptor beta (Homo sapiens). In words: OT_ER_ERaERb_1440: Odyssey Thera (OT) 24-hour HEK293T Protein-Complementation Assay for Estrogen Receptor-alpha/-beta Homodimer (AID 2283356).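 Also: heteromer of ER alpha and ER beta binding domains; hits raise reporter fluorescence and both agonists and antagonists give an increase.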 The method, boiled down: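 Fragment complementation between ER alpha (310-547) and ER beta (263-489) ligand-binding domains in HEK293T cells; signal read 24 h post-dosing by laser scanning cytometer. Gain of fluorescence relative to DMSO fitted.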

Results filed as inconclusive are left out. The source made the active and inactive calls. The calls were made as follows: active = hit-call score of the fitted dose curve at least 0.9, where 1 is the maximum; inconclusive = response in the unintended direction; inactive = score below 0.9.

chimpanzee Androgen Receptor (AR), AR (gene 747460), sequence (O97775 whole entry, looked up): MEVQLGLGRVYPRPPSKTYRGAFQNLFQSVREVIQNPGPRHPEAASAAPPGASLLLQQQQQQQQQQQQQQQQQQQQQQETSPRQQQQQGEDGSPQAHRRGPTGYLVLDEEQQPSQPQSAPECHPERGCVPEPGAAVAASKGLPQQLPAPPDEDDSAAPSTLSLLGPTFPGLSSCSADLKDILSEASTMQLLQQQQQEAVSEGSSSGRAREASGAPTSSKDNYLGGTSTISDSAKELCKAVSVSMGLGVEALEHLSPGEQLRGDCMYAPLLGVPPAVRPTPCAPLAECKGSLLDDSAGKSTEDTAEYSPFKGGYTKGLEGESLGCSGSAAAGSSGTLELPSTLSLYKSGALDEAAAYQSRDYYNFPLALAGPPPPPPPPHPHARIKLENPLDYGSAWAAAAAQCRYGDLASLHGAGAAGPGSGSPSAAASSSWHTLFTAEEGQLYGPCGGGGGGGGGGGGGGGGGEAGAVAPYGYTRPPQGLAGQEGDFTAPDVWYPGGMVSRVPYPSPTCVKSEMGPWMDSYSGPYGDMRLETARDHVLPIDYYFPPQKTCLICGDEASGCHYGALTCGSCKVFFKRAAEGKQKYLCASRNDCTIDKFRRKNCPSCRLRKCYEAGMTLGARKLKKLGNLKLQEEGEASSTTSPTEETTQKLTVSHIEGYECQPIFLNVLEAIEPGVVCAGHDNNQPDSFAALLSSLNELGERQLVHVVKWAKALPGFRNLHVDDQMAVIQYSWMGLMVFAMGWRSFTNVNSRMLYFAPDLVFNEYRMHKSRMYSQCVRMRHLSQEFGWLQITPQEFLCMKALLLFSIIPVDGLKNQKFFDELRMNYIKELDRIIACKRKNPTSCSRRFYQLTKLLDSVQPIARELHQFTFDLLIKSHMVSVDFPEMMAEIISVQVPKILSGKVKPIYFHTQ
Bile acid receptor (Homo sapiens), sequence (Q96RI1 whole entry, looked up): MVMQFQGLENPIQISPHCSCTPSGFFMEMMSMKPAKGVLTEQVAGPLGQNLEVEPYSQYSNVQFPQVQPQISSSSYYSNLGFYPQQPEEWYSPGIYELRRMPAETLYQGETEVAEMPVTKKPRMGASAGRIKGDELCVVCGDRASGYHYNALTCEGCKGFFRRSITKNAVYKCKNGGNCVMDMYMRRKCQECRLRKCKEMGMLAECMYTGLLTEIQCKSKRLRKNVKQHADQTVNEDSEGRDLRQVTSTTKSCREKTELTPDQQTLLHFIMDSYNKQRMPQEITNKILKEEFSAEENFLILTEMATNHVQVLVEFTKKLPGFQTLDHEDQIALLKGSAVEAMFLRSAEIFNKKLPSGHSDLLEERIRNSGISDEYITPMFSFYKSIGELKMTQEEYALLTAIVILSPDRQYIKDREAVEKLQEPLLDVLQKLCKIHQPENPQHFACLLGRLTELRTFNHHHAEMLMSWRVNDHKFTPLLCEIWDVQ
Androgen Receptor/SRC-1 Co-activator, AR (gene 367), sequence (P10275 whole entry, looked up, the tested form may be a part): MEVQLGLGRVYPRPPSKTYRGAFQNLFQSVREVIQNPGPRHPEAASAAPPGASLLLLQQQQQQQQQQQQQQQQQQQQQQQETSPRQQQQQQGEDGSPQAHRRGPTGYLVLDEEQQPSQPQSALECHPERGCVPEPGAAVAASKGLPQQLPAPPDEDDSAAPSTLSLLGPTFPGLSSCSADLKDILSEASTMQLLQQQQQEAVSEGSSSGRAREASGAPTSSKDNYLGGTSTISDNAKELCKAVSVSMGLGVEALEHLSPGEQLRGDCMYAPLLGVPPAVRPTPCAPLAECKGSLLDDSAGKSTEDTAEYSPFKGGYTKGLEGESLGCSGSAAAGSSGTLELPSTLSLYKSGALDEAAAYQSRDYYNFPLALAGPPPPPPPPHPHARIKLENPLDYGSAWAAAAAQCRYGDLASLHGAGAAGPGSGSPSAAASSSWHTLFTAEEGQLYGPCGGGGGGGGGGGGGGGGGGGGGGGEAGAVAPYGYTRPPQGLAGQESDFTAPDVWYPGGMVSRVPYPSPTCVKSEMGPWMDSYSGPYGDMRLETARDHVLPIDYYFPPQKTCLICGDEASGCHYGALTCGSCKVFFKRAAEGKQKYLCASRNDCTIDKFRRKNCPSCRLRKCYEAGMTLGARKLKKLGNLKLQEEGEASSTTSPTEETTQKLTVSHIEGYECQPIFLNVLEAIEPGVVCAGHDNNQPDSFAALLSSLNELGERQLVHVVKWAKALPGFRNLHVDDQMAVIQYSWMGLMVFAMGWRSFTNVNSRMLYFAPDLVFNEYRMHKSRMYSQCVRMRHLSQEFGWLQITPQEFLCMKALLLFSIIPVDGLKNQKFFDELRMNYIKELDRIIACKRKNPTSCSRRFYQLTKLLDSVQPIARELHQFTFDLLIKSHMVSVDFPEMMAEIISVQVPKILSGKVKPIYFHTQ
T1 sequence (P03372 whole entry, looked up, the tested form may be a part): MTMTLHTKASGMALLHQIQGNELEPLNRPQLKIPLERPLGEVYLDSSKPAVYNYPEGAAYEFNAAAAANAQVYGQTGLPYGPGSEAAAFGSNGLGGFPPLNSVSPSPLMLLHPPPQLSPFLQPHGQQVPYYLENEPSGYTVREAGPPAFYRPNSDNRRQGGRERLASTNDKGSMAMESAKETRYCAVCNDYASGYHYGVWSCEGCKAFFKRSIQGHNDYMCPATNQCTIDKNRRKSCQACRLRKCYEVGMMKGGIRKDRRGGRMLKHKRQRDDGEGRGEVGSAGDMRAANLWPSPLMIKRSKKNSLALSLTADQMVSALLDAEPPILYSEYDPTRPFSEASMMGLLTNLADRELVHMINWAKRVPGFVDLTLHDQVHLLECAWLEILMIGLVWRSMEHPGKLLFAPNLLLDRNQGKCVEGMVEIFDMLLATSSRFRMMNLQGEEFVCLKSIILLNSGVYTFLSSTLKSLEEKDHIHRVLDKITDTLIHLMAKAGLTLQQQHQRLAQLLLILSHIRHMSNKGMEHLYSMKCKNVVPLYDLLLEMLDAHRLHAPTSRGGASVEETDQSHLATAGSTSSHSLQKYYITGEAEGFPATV
T1 sequence (Q92731 whole entry, looked up, the tested form may be a part): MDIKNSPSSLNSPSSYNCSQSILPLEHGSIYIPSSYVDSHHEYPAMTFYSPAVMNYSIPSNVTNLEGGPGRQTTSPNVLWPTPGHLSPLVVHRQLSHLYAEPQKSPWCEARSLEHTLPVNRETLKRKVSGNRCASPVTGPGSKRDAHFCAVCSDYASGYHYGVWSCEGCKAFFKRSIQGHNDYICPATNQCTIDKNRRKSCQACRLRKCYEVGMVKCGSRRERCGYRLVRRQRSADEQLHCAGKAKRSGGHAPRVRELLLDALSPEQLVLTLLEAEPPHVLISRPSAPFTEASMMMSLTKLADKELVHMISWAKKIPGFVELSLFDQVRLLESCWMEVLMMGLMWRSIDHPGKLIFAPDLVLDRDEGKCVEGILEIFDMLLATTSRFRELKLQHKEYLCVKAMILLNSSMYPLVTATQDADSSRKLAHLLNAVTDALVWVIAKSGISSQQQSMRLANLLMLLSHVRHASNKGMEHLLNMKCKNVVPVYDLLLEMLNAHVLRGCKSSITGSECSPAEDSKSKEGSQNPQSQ
Estrogen receptor (Homo sapiens), sequence (P03372 whole entry, looked up, the tested form may be a part): as the sequence (P03372 whole entry, looked up, the tested form may be a part) above

For the compound `O=C(O)c1ccccc1C(=O)OCc1ccccc1`, the call in assay [1], in assay [2], in assay [3], in assay [4] and in assay [5] was inactive.
`Cc1cn([C@H]2C[C@H](N=[N+]=[N-])[C@@H](CO)O2)c(=O)[nH]c1=O`: the result in assay [1] was inactive.
One may read the AC50 as the midpoint of the concentration-response curve, whichever way the signal moves. With `CN1C(=O)N(c2ccccc2Br)Cc2cnc(Nc3ccc4c(c3)OCC(CO)O4)nc21` (configuration not stated), the outcome in assay [6], in assay [1], in assay [3], in assay [7] and in assay [8] was inactive. In addition, the concentration at half-maximal activity (AC50) in assay [2] is 0.0374 µM (active).
In the case of `Cc1ccc(C(C)C)cc1`, the compound was called inactive in assay [1] and in assay [3].
As to `O=C(Nc1ccc(Cl)cc1)Nc1ccc(Cl)c(Cl)c1`, the outcome in assay [1], in assay [2], in assay [3], in assay [7], in assay [5] and in assay [8] was inactive. In addition, the AC50 in assay [4] is 4.86 µM (active).
Turning to `CCO[Si](CCCNC(N)=O)(OCC)OCC`, the compound was classed as inactive in assay [1], in assay [2], in assay [3], in assay [7] and in assay [8].
Regarding `NCc1cccc(C2CCN(C(=O)c3ccc(C#Cc4ccccc4F)o3)CC2)c1`, the AC50 in assay [6] is 32.6 µM (active); in assay [4] it was 14.6 µM (active); in assay [5], 13.3 µM (active). In addition, the compound was classed as inactive in assay [1] and in assay [3].
Regarding `CCCCOC(=O)c1ccc(O)cc1`, the call in assay [6], in assay [4] and in assay [5] was inactive.
For the compound `CCN(CC)C(=O)c1cc(S(=O)(=O)Cc2ccccc2)c(N2CCC(c3ccccc3)CC2)cc1N(CC)CCN(C)C`, the AC50 is 12.6 µM (active) in assay [6] and 10.1 µM (active) in assay [2]. Also, the compound was called inactive in assay [1] and in assay [3].
Regarding `COc1ccc2cc(S(=O)(=O)N[C@H](CC(=O)N[C@H](Cc3ccc(CN4[C@H](C)CCC[C@@H]4C)cc3)C(=O)N(C)C(C)C)c3ccc4c(c3)OCO4)ccc2c1`, the AC50 in assay [6] was 10.8 µM (active). For the same compound, the result in assay [1] and in assay [3] was inactive.
For the compound `CCCCCCCCN(C)CCCCCCCC`, the compound was classed as inactive in assay [1] and in assay [3].
For `CN(C)C(=O)C1(N2CCCCC2)CCN(CC[C@@]2(c3ccc(Cl)c(Cl)c3)CN(C(=O)c3ccccc3)CCO2)CC1`, the figures for the AC50 in assay [6], in assay [4] and in assay [5] were 13.9 µM (active), 11.8 µM (active) and 16.6 µM (active), respectively. In addition, the compound was called inactive in assay [1].

(Values after PubChem BioAssay (EPA / NIEHS).)
